Results as given in PubChem BioAssay AID493087 (The Scripps Research Institute Molecular Screening Center, 2011).
Hit rate of the full screen: of about 340,000 compounds, about 240 (0.071%) were called active.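 How the source made its calls: active means activation above the mean of all tested compounds plus 3 SD, set per screening campaign (cut at about 17% in these data); inactive means the rest.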 For the sample, actives were picked, then their nearest neighbours and some compounds at random.

target: Insulin-degrading enzyme (Homo sapiens) (UniProt P14735); assay: enhanced cellular IDE Abeta cleavage – fluorescence polarization, HEK cells, FAbeta-B substrate, primary screen (AID 493087); details: at 5.96 µM, stronger effect = higher value, 0% vehicle, 100% cell-free pure enzyme wells
Sequence (P14735 whole entry, looked up): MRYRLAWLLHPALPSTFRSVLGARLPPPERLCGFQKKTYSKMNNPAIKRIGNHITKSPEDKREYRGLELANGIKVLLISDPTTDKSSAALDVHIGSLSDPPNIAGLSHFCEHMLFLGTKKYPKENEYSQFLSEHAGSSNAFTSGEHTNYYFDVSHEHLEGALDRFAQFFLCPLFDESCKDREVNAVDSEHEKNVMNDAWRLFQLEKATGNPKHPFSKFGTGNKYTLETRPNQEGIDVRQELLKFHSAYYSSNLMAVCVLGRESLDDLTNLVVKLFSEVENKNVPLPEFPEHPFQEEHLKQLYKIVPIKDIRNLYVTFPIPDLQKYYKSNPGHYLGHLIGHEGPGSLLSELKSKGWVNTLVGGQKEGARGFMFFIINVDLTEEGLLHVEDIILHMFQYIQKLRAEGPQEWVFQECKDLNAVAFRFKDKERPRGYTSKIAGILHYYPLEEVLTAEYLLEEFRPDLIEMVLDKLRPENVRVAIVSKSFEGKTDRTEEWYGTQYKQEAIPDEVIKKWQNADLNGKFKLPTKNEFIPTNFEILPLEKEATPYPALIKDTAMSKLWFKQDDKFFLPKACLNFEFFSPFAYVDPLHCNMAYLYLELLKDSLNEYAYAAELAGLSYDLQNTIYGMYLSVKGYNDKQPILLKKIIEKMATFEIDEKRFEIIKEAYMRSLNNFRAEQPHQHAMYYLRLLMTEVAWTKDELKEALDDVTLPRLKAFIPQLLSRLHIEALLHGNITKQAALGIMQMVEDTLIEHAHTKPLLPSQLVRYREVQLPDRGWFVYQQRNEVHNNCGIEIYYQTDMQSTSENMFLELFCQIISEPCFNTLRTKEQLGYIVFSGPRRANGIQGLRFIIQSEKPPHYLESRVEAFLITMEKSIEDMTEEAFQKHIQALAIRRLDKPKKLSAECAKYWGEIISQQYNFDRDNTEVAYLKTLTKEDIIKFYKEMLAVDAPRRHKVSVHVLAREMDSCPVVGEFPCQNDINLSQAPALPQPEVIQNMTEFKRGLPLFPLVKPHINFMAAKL

SMILES | activation
O=C(NCCc1ccc(F)cc1)c1ccc2nccnc2c1 | -0.11% (inactive)
CSc1nnnn1-c1c(C)cc(C)cc1C | -3% (inactive)
CCOC(=O)CSc1nnc(CNC(=O)c2cccs2)n1-c1cc(OC)ccc1OC | 0.94% (inactive)
O=C(CSc1nc2nccnc2c(=O)n1Cc1cccs1)Nc1ccccc1F | -1.39% (inactive)
COc1ccc(S(=O)(=O)N2CCN(c3cnccn3)CC2)cc1 | 0.13% (inactive)
O=C(O)CCc1cccnc1 | 0.08% (inactive)
C#CCOCCOCCOCCNc1nc(N2CCN(C(=O)Cn3cc(CCO)nn3)CC2)nc(N2CCN(C(=O)[C@H](CCCCN)n3cc(CCCC)nn3)CC2)n1 | 2.74% (inactive)
CC1CCC(NS(=O)(=O)c2ccc3c(c2)CC(=O)N3)CC1 (stereo unspecified) | 3.97% (inactive)
CC(C)[C@@H](C(=O)OCC(=O)c1ccc2c(c1)NC(=O)CO2)N1C(=O)c2ccccc2C1=O | 6.47% (inactive)
COc1ccc(S(=O)(=O)c2c[nH]c(=S)[nH]c2=O)cc1Cl | -1.33% (inactive)
CCOC(=O)/C=C/c1ccc(C(F)(F)F)cc1S(=O)(=O)NC(C)(C)C | -1.81% (inactive)
CC(=O)c1ccc(N2CCN(CC(O)c3ccccc3)CC2)cc1 (stereo unspecified) | 3.22% (inactive)
Cc1cccc(NC(=O)CSc2nnc(CCNC(=O)OC(C)(C)C)o2)c1C | -0.87% (inactive)
C#CCOCCOCCOCCNc1nc(N2CCN(C(=O)[C@H](CCC(=O)O)n3cc(CN)nn3)CC2)nc(N2CCN(C(=O)[C@H](CCC(=O)O)n3cc(CN)nn3)CC2)n1 | 1.77% (inactive)
Cc1ccc(-c2nc(COC(=O)c3c(C)noc3C)cs2)cc1 | -2.15% (inactive)
COc1ccc(-c2oc3ncn(Cc4ccco4)c(=N)c3c2-c2ccc(OC)cc2)cc1 | 5.41% (inactive)
CCOC(=O)N1CCN(Cc2nc3ccc([N+](=O)[O-])cc3c(=O)n2-c2cccc(OC)c2)CC1 | 1.47% (inactive)
CC1CCN(C(=O)C2CCN(S(=O)(=O)N3CCC4(CC3)OCCO4)CC2)CC1 | 0.48% (inactive)
CCOCc1c(C(=O)N2CCN(Cc3ccc(Br)s3)CC2)oc2ccccc12 | 7.28% (inactive)

SMILES | activation
COc1ccccc1/C=C/C1=NC(=C\N(C)C)/C(=O)O1 | -5.01% (inactive)
COc1ccc(C2NC(=O)c3ccccc3N2)cc1 (stereo unspecified) | 3.47% (inactive)
Cc1noc(C)c1CSCC(=O)Nc1ccc(Br)cc1Cl | 2.79% (inactive)
CCOC(=O)C1(CCOc2ccccc2)CCN(Cc2cc(OC)cc(OC)c2)CC1 | -1.76% (inactive)
OC(COc1ccccc1)CN1CCN(c2cccc(Cl)c2)CC1 (stereo unspecified) | 5.12% (inactive)
CCOC(=O)C1(CCOc2ccccc2)CCN(Cc2cc(OC)c(O)cc2Cl)CC1 | 2.9% (inactive)
COCCN(C(=S)Nc1cccc(Cl)c1C)C(C)c1ccco1 (stereo unspecified) | 1.29% (inactive)
Cn1c(=O)n(C)c2cc(S(=O)(=O)Nc3ccc(F)cc3)ccc21 | 4.63% (inactive)
CC1CCN(C(=O)CCNC(=O)c2ccccc2)CC1 | 4.37% (inactive)
CCSc1nc(=S)n(CC)c(C)c1C(C)=O | -2.33% (inactive)
Cc1cccc(CCNC(=O)Cn2ncc3c([nH]c4ccc(C)cc43)c2=O)c1 | 4.1% (inactive)
CN1CCN(C(=O)C(=O)c2cn(CC(=O)N3CCCC3)c3ccccc23)CC1 | 0.5% (inactive)
O=C(COC(=O)c1ccncc1)Nc1ccc2c(c1)OCO2 | 3.58% (inactive)
O=S(=O)(c1ccc2ccccc2c1)N1CCN(S(=O)(=O)N2CCOCC2)CC1 | -4.09% (inactive)
Cc1cc(C)c(S(=O)(=O)Nc2c(C)n(C)n(-c3ccccc3)c2=O)cc1[N+](=O)[O-] | 0.96% (inactive)
S=C1Nc2cc(Cl)ccc2Sc2ccccc21 | 0.11% (inactive)
O=C1OCC2=C1C(c1ccccc1)CC(=O)N2c1cccc(F)c1 (stereo unspecified) | 2.91% (inactive)
COc1ccc2c(c1)c(=Cc1ccc(N(C)C)cc1)c1cc(-c3ccccc3)[n+](C)n12 | -19.1% (inactive)
Cc1cc(C)cc(NC(=O)NC2CCCCCCC2)c1 | 0.99% (inactive)

SMILES | activation
CCC(C)(C)NC(=O)CN(C(=O)C(=O)Nc1ccc2c(c1)OCCO2)C(C)(C)CC | 4.63% (inactive)
C#CCOCCOCCOCCNc1nc(N2CCN(C(=O)Cn3cc(CCCCN)nn3)CC2)nc(N2CCN(C(=O)[C@H](CCCCN)n3cc(CCC(=O)O)nn3)CC2)n1 | -2.39% (inactive)
COc1cccc2sc(N(CCCN(C)C)C(=O)CCS(=O)(=O)c3ccccc3)nc12 | 5.71% (inactive)
CC(=O)Nc1ccc(S(=O)(=O)NCC(=O)OCc2cc(=O)oc3ccc4ccccc4c23)cc1 | 3.05% (inactive)
CCCCOc1ccc(NC(=O)CSCC(=O)OCC)cc1 | 0.69% (inactive)
NC(=O)c1ccc(NC(=O)COC(=O)c2c3c(nc4ccccc24)/C(=C\c2ccc4c(c2)OCO4)CCC3)cc1 | 39.3% (active)
COc1ccc(CCNC(=O)CCNS(=O)(=O)c2cc(Br)cnc2N)cc1OC | 3.78% (inactive)
CCOC(=O)c1cccc(NC(=O)CN2C(=O)C3CC=CCC3C2=O)c1 (stereo unspecified) | 1.23% (inactive)
CCOCCCNC(=O)c1c[nH]c2cc(C)ccc2c1=O | 4.46% (inactive)
COC(=O)[C@]1(S(=O)(=O)c2ccccc2)C[C@@H]2ON=C(c3ccc(OC)cc3)[C@@H]2C1 | -5.33% (inactive)
COCCNC(=O)COc1ccccc1C | 3.83% (inactive)
CCOC(=O)C1(CC2CCCCO2)CCN(Cc2nc(-c3cccs3)oc2C)CC1 (stereo unspecified) | -1.12% (inactive)
Cc1ccc(S(=O)(=O)N2C[C@@H]3CCCC[C@@H]3[C@@H](C)[C@H]2c2cn(Cc3ccccc3)c3ccc(F)cc23)cc1 | 0.65% (inactive)
O=C1c2ccccc2C(=O)N1CCC(c1ccccc1)c1ccco1 (stereo unspecified) | 7.64% (inactive)
Cc1ccc(NC(=O)C(c2ccccc2)N2CCN(C(=O)c3ccco3)CC2)cc1 (stereo unspecified) | 0.44% (inactive)
CC(C)(C)c1nnc2sc(SCC(O)=C(C#N)c3nc4ccccc4[nH]3)nn2c1=O | -2.57% (inactive)
Cn1c2ccccc2c2cc(/C=C(\NC(=O)c3ccccc3)C(=O)NCC(=O)O)ccc21 | -43.6% (inactive)
N#Cc1ccccc1NC(=O)COc1c(Br)cc(Br)c2cccnc12 | -2.72% (inactive)
